For 27 molecules, Potency and activity change, negative = inhibition results are on record in PubChem BioAssay (NCATS).

Inconclusive results are not listed. A number with no mark means an inactive call. Calls of active or inactive are those of the source. Calls come from the whole dose curve; as a rule, active = well fitted curve in the direction sought with a large enough effect; inconclusive = small, poorly fitted or top-dose-only effect, or another doubt; inactive = no such curve, though single readings can be large; an effect the other way counts as inactive or inconclusive. Where a SMILES comes first, the peptide text is derived from it.

The test system of assay [1] is Zika virus NS2B-NS3 protease. The assay can be described thus: Primary screen GU AMC qHTS for Zika virus inhibitors (AID 1347154).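 For activity change, negative = inhibition: 0% = no-inhibitor control and -100% = no-enzyme control.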 Note: nearly all actives have a fitted effect of over 70% in size. Note: potency is the fitted concentration of half-maximal effect. In a few lines: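 Unlinked Zika NS2B hydrophilic domain/NS3 protease domain noncovalent complex (25 nM final) in 10 mM Tris-HCl pH 8.0, 0.01% Tween 20, with AMC peptide substrate. Fluorescence (ex 340, em 450 nm) change over 15 min, room temperature; percent inhibition fitted to 4-parameter Hill equation.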
(In general: Quantitative high-throughput screening tests each substance at several concentrations.)

A short description of assay [2]: Primary qHTS for small molecule stabilizers of the endoplasmic reticulum resident proteome: Secreted ER Calcium Modulated Protein (SERCaMP) assay (AID 1508630). Note: % is set by controls: 0 for no effect and ±100 for the full control effect. Put shortly:
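The SH-SY5Y reporter protocol was run at 3 concentrations up to 38.3 uM (primary) or 11 concentrations (follow-up): 16 h compound, 100 nM thapsigargin for 4 h, then extracellular luciferase luminescence.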

`CCCN1CCCC(c2cccc(S(C)(=O)=O)c2)C1` (centres undefined): the Potency result in assay [1] and in assay [2] was “inactive” in each case.
Turning to `CC[C@H](C)[C@H](NC(=O)[C@H](CCCN=C(N)N)NC(=O)[C@H](CCCN=C(N)N)NC(=O)[C@H](CC(C)C)NC(=O)[C@H](Cc1ccccc1)NC(=O)CNC(=O)CN)C(=O)N[C@@H](CCCN=C(N)N)C(=O)N1CCC[C@H]1C(=O)N[C@@H](CCCCN)C(=O)N[C@@H](CC(C)C)C(=O)N[C@@H](CCCCN)C(=O)O`, the activity change, negative = inhibition was 11.9% [at 6.83 µM] in assay [1] and -2.68% [at 3.88 µM] in assay [2].
Take `NC(C(=O)O)c1cc(O)cc(O)c1` (centres undefined): the Potency entry in assay [1] and in assay [2] was “inactive” each time.
Consider `CC(C)OC(=O)c1cn(Cc2c(F)cccc2F)c2sc(-c3ccc(NC(=O)C(C)C)cc3)c(CN(C)Cc3ccccc3)c2c1=O`, for which the Potency entry in assay [1] and in assay [2] was “inactive” each time.
In the case of `COc1ccc(/C=C/C(=O)CC(=O)/C=C/c2cccc(O)c2OC)cc1O`, the Potency entry in assay [1] and in assay [2] was “inactive” in each case.
For `CCCCC/C=C\C/C=C\CCCCCCCC(=O)NCC(=O)O`, the results for the activity change, negative = inhibition in assay [1] and in assay [2] were 18.9% [at 6.83 µM] and -10.8% [at 3.88 µM], respectively.
On to `C=C1CC[C@H](O)C/C1=C/C=C1\CCC[C@]2(C)C([C@H](C)CCCC(C)(C)O)CC[C@@H]12` (some centres undefined), for which the Potency entry in assay [1] and in assay [2] was “inactive” in each case.
As for `[C-]#[N+]c1cc(-c2ccncc2)c(C)[nH]c1=O`, the Potency result in assay [1] and in assay [2] was “inactive” throughout.
Regarding `CC(O)[C@@H](N)C(=O)O` (some centres undefined), the Potency result in assay [1] and in assay [2] was “inactive” in each case.
With `C[C@H](NC(=O)CNC(=O)[C@@H](NC(=O)[C@H](Cc1ccccc1)NC(=O)CNC(=O)CNC(=O)[C@@H](N)Cc1ccccc1)[C@@H](C)O)C(=O)N[C@@H](CCCN=C(N)N)C(=O)N[C@@H](CCCCN)C(=O)N[C@@H](CO)C(=O)N[C@@H](C)C(=O)N[C@@H](CCCN=C(N)N)C(=O)N[C@H](CN)CCCCN` (HELM PEPTIDE1{F.G.G.F.T.G.A.R.K.S.A.R.[NCCCC[C@@H](CN)N[*:1]]}$$$$V2.0), the activity change, negative = inhibition was 1.78% [at 6.83 µM] in assay [1] and -10.3% [at 3.88 µM] in assay [2].
Consider `COC(=O)C1=C(C)NC(C)=C(C(=O)NCCCN2CCC(c3ccccc3)(c3ccccc3)CC2)C1c1ccc([N+](=O)[O-])cc1` (centres undefined), for which the Potency entry in assay [1] and in assay [2] was “inactive” in each case.
On to `O=Cc1c2[nH]c3ccccc3c2cc2[nH]c3ccccc3c12`, for which the Potency result in assay [1] and in assay [2] was “inactive” each time.
Take `C[C@H](CC[C@@H]1OC1(C)C)C1CC[C@H]2[C@@H]3CC=C4C[C@@H](O)CC[C@]4(C)[C@H]3CC[C@]12C` (some centres undefined): the Potency entry in assay [1] and in assay [2] was “inactive” throughout.
As for `COc1ccccc1C1(O)CCN(CCCn2c3ccccc3c3ccccc32)CC1`, the Potency entry in assay [1] and in assay [2] was “inactive” in each case.
As for `OCc1cc2c(cn1)[nH]c1ccccc12`, in assay [1], the Potency was 26.7 µM (active). In assay [2], the Potency result was “inactive”.
`CC/C=C\C/C=C\C/C=C\CCCCCCCCCC(=O)O`: the activity change, negative = inhibition in assay [1] was 1.1% [at 6.83 µM]; in assay [2], 4.31% [at 3.88 µM].
Turning to `CCCCCCCCCCCCCCCCCCc1ccc(C(=O)/C=C/C(=O)O)cc1`, the Potency result in assay [1] and in assay [2] was “inactive” in each case.
On to `CC(N)COC(=O)C(CCCCN)NC(=O)Cc1c(-c2ccc3ccccc3c2)[nH]c2c1ccc1ccccc12` (centres undefined), for which the Potency result in assay [1] and in assay [2] was “inactive” in each case.
Turning to `C[C@@H](Cc1ccccc1)Nc1ncnc2c1ncn2[C@@H]1O[C@H](CO)[C@@H](O)[C@H]1O`, the Potency entry in assay [1] and in assay [2] was “inactive” in each case.
Take `CCCCCCCCCCCCC/C=C/[C@@H](O)[C@H](CO)NC(C)=O`: the activity change, negative = inhibition in assay [1] was 16.6% [at 6.83 µM]; in assay [2], 1.43% [at 3.88 µM].
Regarding `CC1c2ccccc2CN1CC1=NCCN1` (centres undefined), the Potency entry in assay [1] and in assay [2] was “inactive” throughout.
Consider `CCCCC/C=C\C/C=C\C/C=C\C/C=C\CCCC(=O)O[C@@H](CO)COC(=O)CCCCCCCCCCCCCCCCC`, for which the figures for the activity change, negative = inhibition in assay [1] and in assay [2] were 6.26% [at 6.83 µM] and -0.0647% [at 3.88 µM], respectively.
For `CSCC[C@@H](N)C(=O)O`, the Potency entry in assay [1] and in assay [2] was “inactive” each time.
`Nc1c(S(=O)(=O)O)cc(Nc2ccc(Cl)cc2)c2c1C(=O)c1ccccc1C2=O`: the Potency result in assay [1] and in assay [2] was “inactive” in each case.
Take `CC(C)[C@H](O)CC[C@@H](C)C1CC[C@H]2C3CC=C4C[C@@H](O)CC[C@]4(C)C3CC[C@]12C` (some centres undefined): the Potency entry in assay [1] and in assay [2] was “inactive” each time.
On to `O=c1oc(-c2ccc(C(F)(F)F)cc2)nn1Cc1cc(Cl)ccc1O`, for which the Potency entry in assay [1] and in assay [2] was “inactive” each time.
In the case of `COc1cc2ncnc(Nc3ccc(Cl)cc3F)c2cc1OC`, the Potency result in assay [1] and in assay [2] was “inactive” each time.
